# Results as given in paper PMC4336329 (PLoS ONE, 2015).
# In all, about 310,000 compounds went through this assay and about 14,000 (4.5%) showed an effect of 50% or more. The effect is printed as a negative number. Many of the other results were omitted from the sample, so strong results are more common in it than they were.
# Biological target: human ether-à-go-go-related gene (hERG) potassium channel (human, UniProt Q12809)
# Assay: primary screen, population patch clamp on CHO cells stably expressing hERG; higher = less effect of the substance
# 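Further: peak tail current of the secondary pulse compared with the same well before compound.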
# human ether-à-go-go-related gene (hERG) potassium channel, sequence (Q12809 whole entry, looked up): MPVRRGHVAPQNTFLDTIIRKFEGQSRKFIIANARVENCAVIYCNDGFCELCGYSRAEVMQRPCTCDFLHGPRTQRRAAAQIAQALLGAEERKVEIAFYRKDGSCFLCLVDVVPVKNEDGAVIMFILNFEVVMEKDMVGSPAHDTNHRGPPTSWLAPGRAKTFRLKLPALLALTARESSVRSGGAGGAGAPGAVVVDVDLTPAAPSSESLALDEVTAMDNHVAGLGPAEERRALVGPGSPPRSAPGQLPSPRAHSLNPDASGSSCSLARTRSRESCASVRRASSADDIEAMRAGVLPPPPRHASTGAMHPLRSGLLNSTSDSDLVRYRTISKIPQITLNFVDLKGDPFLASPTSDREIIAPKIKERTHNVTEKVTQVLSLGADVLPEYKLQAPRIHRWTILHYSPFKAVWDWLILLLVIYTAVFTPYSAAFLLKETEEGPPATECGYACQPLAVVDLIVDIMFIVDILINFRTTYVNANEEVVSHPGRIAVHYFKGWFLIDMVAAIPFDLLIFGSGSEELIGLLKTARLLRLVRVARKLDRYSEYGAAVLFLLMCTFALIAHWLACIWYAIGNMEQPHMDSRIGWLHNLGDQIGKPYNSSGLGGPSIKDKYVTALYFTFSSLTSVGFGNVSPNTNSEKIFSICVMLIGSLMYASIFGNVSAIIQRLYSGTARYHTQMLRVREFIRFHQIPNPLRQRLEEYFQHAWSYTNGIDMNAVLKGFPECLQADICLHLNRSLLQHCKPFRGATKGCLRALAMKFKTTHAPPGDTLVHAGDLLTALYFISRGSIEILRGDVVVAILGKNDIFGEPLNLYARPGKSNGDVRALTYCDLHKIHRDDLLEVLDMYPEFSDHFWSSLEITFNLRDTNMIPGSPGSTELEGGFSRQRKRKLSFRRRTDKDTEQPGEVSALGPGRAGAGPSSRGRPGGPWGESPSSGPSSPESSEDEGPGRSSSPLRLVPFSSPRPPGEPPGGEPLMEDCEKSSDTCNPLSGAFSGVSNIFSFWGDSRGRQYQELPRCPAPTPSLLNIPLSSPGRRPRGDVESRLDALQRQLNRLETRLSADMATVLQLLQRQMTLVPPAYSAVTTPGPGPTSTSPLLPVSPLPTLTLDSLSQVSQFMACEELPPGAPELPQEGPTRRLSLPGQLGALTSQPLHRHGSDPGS
row,SMILES,"hERG current change (%, negative = inhibition) at 10uM"
1,CN(C)CCCN(C(=O)c1ccc(N2C(=O)CCC2=O)cc1)c1nc2c(F)cccc2s1.Cl,-0.103%
2,CSc1ccc(CN2CCN(C(=O)COc3cccc(C)c3)CC2)cc1,-50.3%
3,CC(C)N1C(=O)CCC1C(=O)N1CCC(Cc2ccccc2)CC1 (stereo not drawn),-25.3%
4,Cc1ccc(Cl)cc1N1CCN(C(=O)C2(S(=O)(=O)c3ccc(Cl)cc3)CC2)CC1,-6.38%
5,COC(=O)C1=C(c2ccccc2OCc2ccccc2)C[C@@H]2CC[C@H]1N2C(=O)NCc1ccc(C(F)(F)F)cc1,-4.61%
6,Cc1ccc2nc(CSc3nnc(-c4ccco4)o3)cc(=O)n2c1,-64.9%
7,O=[N+]([O-])c1ccc(N2CCN(C(=S)Nc3ccc(F)cc3)CC2)cc1,-44.4%
8,O=C(NCCCN1CCCCCC1)c1ccc(N2CCCC2=O)cc1,16.4%
9,O=C(Nc1cccc(Cl)c1)N(CCCN1CCOCC1)Cc1ccccc1F,-64.5%
10,Cc1ccc(S(=O)(=O)CCC(=O)Nc2ccc3c(c2)OCO3)cc1,-16%
11,O=C(c1ccc2c(Cl)c3c(nc2c1)CCCC3)N1CCC(N2CCCCC2)CC1,-46%
12,O=C(Nc1ccc2c(c1)OCCO2)C1CCN(C(=O)c2ccc(Cl)cc2)CC1,-12.5%
13,CCOc1ccc(Cc2c(C)[nH]c3ccc(C(=O)O)cc3c2=S)cc1,-9.2%
14,COc1ccc(COCC(O)CN2CCCCC2)cc1OC.Cl (stereo not drawn),16.6%
15,CCN(CC)CCN(Cc1cc2ccc(C)cc2[nH]c1=O)C(=O)Nc1ccc(Cl)cc1,-77.6%
16,COc1ccc(CCNC(=O)C2CC3Cn4c(nc5ccccc54)C3N2c2ccccc2)cc1 (stereo not drawn),-7.57%
17,O=C(CCN1C(=O)c2cccc3cccc(c23)C1=O)NCc1cccnc1,-16.7%
18,C=CCN1CC(c2nc3ccccc3n2Cc2cccc3ccccc23)CC1=O (stereo not drawn),-24.2%
19,COc1ccc(CNS(=O)(=O)c2ccc(-c3ccc(=O)[nH]n3)s2)cc1OC,-29.5%
20,Oc1ccc(/C=N/NC(=S)Nc2cccnc2)c(O)c1,17.5%
21,COC(=O)c1ccc(COc2cccc3c2CCN(Cc2cccc(C)c2)C3=O)o1,-3.41%
22,Cc1nc2ccccn2c1C(=O)NCc1cccnc1,-3.36%
23,COc1ccc(CN2CCN(Cc3ccco3)CC2)cc1OC.O=C(O)C(=O)O,1.22%
24,CCCN(CC(=O)Nc1ccccc1C)C(=O)CC(NC(=O)c1ccccc1)c1ccccc1 (stereo not drawn),-52.7%
25,Cc1nn(Cc2ccccc2)c(C)c1NC(=O)CCCn1nc(C)c([N+](=O)[O-])c1C,-16.3%
26,COc1cc2c(c(OC)c1OC)-c1c(cc3c(c1OC)OCO3)[C@@H](OC(C)=O)[C@H](C)[C@H](C)C2,-66.8%
27,CCC(C)CCN1C(N(C)C)=NC[C@@H]1Cc1ccccc1 (stereo partly drawn),-22.5%
